Records with an inconclusive call do not appear. The source made the active and inactive calls. Unless noted, the call rests on the fitted dose curve; in most records, active means well fitted curve in the direction sought with a large enough effect in the repeat runs; inconclusive means weak or mixed curves; inactive means no such curve, though single readings can be large; an effect the other way counts as inactive or inconclusive.

Assay [1] can be described thus: A CellTox Green Cytotoxicity Assay to monitor cytotoxicity in HepG2 cells - 8 hour (AID 1224890). Further: nearly all actives have a fitted effect of over 45% in size. Further: potency means the concentration at half of the fitted maximal effect. In short, it runs like this:
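HepG2 cells were seeded together with the CellTox Green dye at 600 cells/well, left 5 h at 37 C/5% CO2, then given compounds in DMSO. Fluorescence from dye bound to dead-cell DNA was read repeatedly over 40 h of treatment at 37 C.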

The nature of assay [2]: qHTS assay to identify small molecule antagonists of the estrogen receptor alpha (ER-alpha) signaling pathway using the BG1 cell line in the presence of 0.1 nM 17-beta-estradiol - cell viability counter screen (AID 1259241). Further: nearly all actives have a fitted effect of over 40% in size. Summed up: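 Viability in VM7Luc4E2 cells after 22 hr compound exposure under 0.1 nM 17beta-estradiol stimulation, by CellTiter-Fluor.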
In general terms: qHTS replaces the single test concentration by a dilution series.

A short description of assay [3]: qHTS assay to identify small molecule HDAC inhibitors (AID 1259364). Further: nearly all actives have a fitted effect of over 45% in size. Further: potency means the concentration at half of the fitted maximal effect. Summed up:
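Wild-type HCT-116 cells were plated overnight, exposed to compounds for 2 h at 37 °C, then given HDAC-Glo class I/II luminogenic reagent for 30 min at room temperature before luminescence was read.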

Assay [4] is described as follows: qHTS assay to identify small molecule HDAC inhibitors - cell viability counter screen (AID 1259365). Further: series mostly up to about 92 µM; nearly all actives have a fitted effect of over 50% in size. In short, it runs like this:
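Cytotoxicity was gauged in wild-type HCT-116 cells after a brief 2hr treatment with DMSO-dissolved compounds at 37C and 5% CO2, using CellTiter-Glo luminescence developed for 30min at room temperature.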

The nature of assay [5]: qHTS assay to identify small molecule agonists of the sonic hedgehog signaling (Shh) pathway - cell viability counter screen (AID 1259366). Further: nearly all actives have a fitted effect of over 50% in size. Further: potency means the concentration at half of the fitted maximal effect. In short, it runs like this: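 Stable Gli1-Luc NIH/3T3 clone, 2,000 cells/well. Compound exposure 24hr at 37C. Read-out: CellTiter-Fluor fluorescence.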
Assay [6] in a line: qHTS assay to identify small molecule antagonists of the sonic hedgehog signaling (Shh) pathway - cell viability counter screen (AID 1259367). Further: nearly all actives have a fitted effect of over 55% in size. Further: potency means the concentration at half of the fitted maximal effect. Summed up:
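NIH/3T3-derived Gli1-Luc reporter cells (2,000 per well) rested 4 hr at 37 C, then received DMSO compounds plus conditioned medium. After 23 hr of treatment, CellTiter-Fluor was added for 1 hr at 37C and fluorescence read.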

Assay [7] can be described thus: qHTS assay to identify small molecule agonists of the sonic hedgehog signaling (Shh) pathway (AID 1259368; calls by dose curve; further: series mostly up to about 92 µM; nearly all actives have a fitted effect of over 15% in size). In short, it runs like this: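 NIH/3T3-derived 3T3Gli1-Luc cells carrying a stably integrated Gli1 response element–firefly luciferase reporter were plated, left 4 hr at 37 C, then given compounds in DMSO for 24 hr. Luminescence was read 30 min after adding luciferase reagent.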

The target of assay [8] is Estrogen receptor beta (Homo sapiens) (UniProt Q92731). Kind of assay: qHTS assay to identify small molecule antagonists of the estrogen receptor beta (ER-beta) signaling pathway (AID 1259378; active means well fitted inhibition curve with a large enough effect in the signal ratio in the repeat runs, not every such curve was filed as active; the % refers to the signal ratio; further: potency means the concentration at half of the fitted maximal effect). In short, it runs like this: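 ER-beta-UAS-bla HEK293T (GripTite) cells in 2% charcoal-stripped FBS medium were preincubated 6 hr at 37C, dosed with compound, then stimulated with 1 nM E2 (final) for 16 hr; beta-lactamase reporter read by B/G FRET fluorescence after 2 hr substrate loading.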
Estrogen receptor beta (Homo sapiens), sequence (Q92731 whole entry, looked up): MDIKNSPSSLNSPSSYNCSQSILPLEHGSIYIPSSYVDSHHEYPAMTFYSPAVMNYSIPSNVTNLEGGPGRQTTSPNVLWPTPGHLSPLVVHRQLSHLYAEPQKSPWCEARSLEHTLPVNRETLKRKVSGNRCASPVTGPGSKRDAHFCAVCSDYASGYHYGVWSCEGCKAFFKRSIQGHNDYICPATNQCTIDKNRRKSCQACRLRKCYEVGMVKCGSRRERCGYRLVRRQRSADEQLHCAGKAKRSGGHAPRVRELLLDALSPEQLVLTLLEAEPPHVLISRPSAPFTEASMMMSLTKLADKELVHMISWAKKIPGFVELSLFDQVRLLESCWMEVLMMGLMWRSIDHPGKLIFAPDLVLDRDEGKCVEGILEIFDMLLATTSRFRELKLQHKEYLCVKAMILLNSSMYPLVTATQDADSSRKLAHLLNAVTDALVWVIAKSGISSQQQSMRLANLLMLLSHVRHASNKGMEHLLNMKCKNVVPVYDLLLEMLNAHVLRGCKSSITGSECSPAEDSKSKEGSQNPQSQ

Assay [9] is described as follows: qHTS assay to identify small molecule agonists of the androgen receptor (AR) signaling pathway in the presence of an antagonist - cell viability counter screen (AID 1259379). Further: series mostly up to about 92 µM; nearly all actives have a fitted effect of over 25% in size. Summed up:
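MDA-kb2 human breast carcinoma cells (stable MMTV-luciferase, AR/GR responsive) were seeded 3,000 cells/well, pre-incubated 5 hr at 37C without CO2, then given 3.0uM nilutamide and compounds at 15 concentrations for 16 hr. Viability was read by CellTiter-Fluor fluorescence.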

A short description of assay [10]: qHTS assay to identify small molecule agonists or antagonists of the thyroid stimulating hormone receptor (TSHR) signaling pathway - wild type cell line counter screen (AID 1259384; calls by dose curve). In short, it runs like this: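 Wild-type HEK293 cells were plated 18 h at 37 C/5% CO2, pin-dosed with compound plus Ro20-1724 medium, held 30 min at room temperature, then given cAMP-d2 and anti-cAMP-cryptate; fluorescence was read after 1 h. Fifteen concentrations, triplicate.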

Assay [11] is described as follows: qHTS assay to identify small molecule phospholipidosis (PLD) inducers (AID 1259344; active means well fitted curve in the direction sought with a large enough effect; an effect the other way counts as inactive or inconclusive; further: potency means the concentration at half of the fitted maximal effect). In short, it runs like this: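 HepG2 cells on collagen I, attached 4 h at 37 C, were co-treated with compound and LipidTOX Red dye for 24 h at 37 C, then fixed with paraformaldehyde plus Hoechst 33342 and imaged by high-content microscopy for phospholipid accumulation.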
A short description of assay [12]: qHTS assay to identify small molecule antagonists of the sonic hedgehog signaling (Shh) pathway (AID 1259369; calls by dose curve; further: nearly all actives have a fitted effect of over 45% in size; further: potency means the concentration at half of the fitted maximal effect). In short, it runs like this: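 NIH/3T3-derived 3T3Gli1-Luc cells with stably integrated Gli1-Luc reporter were preincubated 4hr at 37 C, then given compounds in DMSO plus Shh conditioned medium and incubated 24hr. Firefly luciferase luminescence read after 30min reagent at room temperature.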

The target of assay [13] is Estrogen receptor beta (Homo sapiens) (UniProt Q92731). Kind of assay: qHTS assay to identify small molecule agonists of the estrogen receptor beta (ER-beta) signaling pathway (AID 1259377; active means well fitted activation curve with a large enough effect in the signal ratio in the repeat runs, not every such curve was filed as active; the % refers to the signal ratio). In short, it runs like this:
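Measured by fluorescence intensity from a B/G FRET beta-lactamase substrate (2 h, room temperature) in ER-beta-UAS-bla HEK293T cells treated with DMSO-dissolved compounds for 16 hr at 37C and 5% CO2.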

A short description of assay [14]: qHTS assay to identify small molecule agonists of the estrogen receptor beta (ER-beta) signaling pathway - cell viability counter screen (AID 1259380). Further: nearly all actives have a fitted effect of over 30% in size. Further: potency means the concentration at half of the fitted maximal effect. In short, it runs like this: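 ER-beta-UAS-bla HEK293T cells in medium with 2% charcoal-stripped FBS were preincubated 6 hr at 37C, dosed with compound in DMSO for 16 hr, then after the bla read, CellTiter-Glo was added for 30 min at room temperature; luminescence recorded.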

Assay [15] is described as follows: qHTS assay to identify small molecule antagonists of the estrogen receptor beta (ER-beta) signaling pathway - cell viability counter screen (AID 1259382). Further: nearly all actives have a fitted effect of over 55% in size. Further: potency means the concentration at half of the fitted maximal effect. In short, it runs like this:
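ER-beta-UAS-bla HEK293T cells (2,000/well, 2% charcoal-stripped FBS) were pre-incubated 6 hr at 37C, then given compound plus 1nM final 17-beta-estradiol for 16 hr. Viability was read in the same wells by CellTiter-Glo luminescence after 30 min at room temperature.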

The target of assay [16] is Estrogen receptor (Homo sapiens) (UniProt P03372). Description: qHTS assay to identify small molecule antagonists of the estrogen receptor alpha (ER-alpha) signaling pathway using the BG1 cell line in the presence of 0.1 nM 17-beta-estradiol (AID 1259244). Further: nearly all actives have a fitted effect of over 50% in size. Summed up: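 VM7Luc4E2 cells (endogenous full-length ER-alpha, stable 4xERE-luciferase) were grown 5 days in phenol red-free medium with charcoal-stripped FBS, then exposed 22 h at 37C to compounds plus 0.1 nM (final) 17beta-estradiol; ONE-Glo luminescence read-out.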
Estrogen receptor (Homo sapiens), sequence (P03372 whole entry, looked up): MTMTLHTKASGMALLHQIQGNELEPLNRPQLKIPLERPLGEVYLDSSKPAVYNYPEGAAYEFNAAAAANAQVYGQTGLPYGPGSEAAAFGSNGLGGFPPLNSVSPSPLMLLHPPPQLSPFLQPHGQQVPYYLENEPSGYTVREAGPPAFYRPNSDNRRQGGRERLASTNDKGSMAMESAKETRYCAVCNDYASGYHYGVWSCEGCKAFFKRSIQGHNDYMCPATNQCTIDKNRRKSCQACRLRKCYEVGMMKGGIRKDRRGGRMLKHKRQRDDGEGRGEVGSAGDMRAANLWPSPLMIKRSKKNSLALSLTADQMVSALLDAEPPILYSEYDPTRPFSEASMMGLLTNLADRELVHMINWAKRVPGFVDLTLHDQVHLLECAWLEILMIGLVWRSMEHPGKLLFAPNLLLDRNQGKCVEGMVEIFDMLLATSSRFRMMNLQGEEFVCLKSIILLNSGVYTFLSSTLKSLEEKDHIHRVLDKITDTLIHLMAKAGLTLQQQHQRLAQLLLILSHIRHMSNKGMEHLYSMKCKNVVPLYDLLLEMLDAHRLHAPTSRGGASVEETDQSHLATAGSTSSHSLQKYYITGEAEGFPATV

Assay [17] shares this target. Kind of assay: qHTS assay to identify small molecule agonists of the estrogen receptor alpha (ER-alpha) signaling pathway in the presence of an antagonist (AID 1259383; calls by dose curve; further: nearly all actives have a fitted effect of over 15% in size; further: potency means the concentration at half of the fitted maximal effect; on activation: top concentration of the series differs between compounds). In short, it runs like this: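 VM7Luc4E2 cells (endogenous full-length ER-alpha, 4×ERE-luciferase) were precultured 5 days in phenol red-free medium with 10% charcoal-stripped FBS, given 10.0nM ICI-182,780 (final), then treated with compounds at 15 concentrations for 22hr at 37C; luminescence read with ONE-Glo.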

Assay [18] in a line: qHTS assay to identify small molecule antagonists of the androgen receptor (AR) signaling pathway using the MDA cell line in the presence of 0.5 nM R1881 - cell viability counter screen (AID 1259242). Further: nearly all actives have a fitted effect of over 45% in size. In short, it runs like this: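 MDA-kb2 cells (human breast carcinoma, stably carrying MMTV-luciferase reporter) were exposed to compounds with 0.5 nM R1881 (final) for 16 hr at 37C, 0% CO2; viability then read as live-cell protease fluorescence (CellTiter-Fluor, 30 min) in the same wells.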

`CCCCCCC(O)CCCCCCCCCCC(=O)OC` (configuration not stated): the Potency entry in assay [1], in assay [2], in assay [3], in [4], in [5] and in assay [6] was “inactive” in each case. Also, the Potency result in assay [7], in [8], in assay [9] and in assay [10] was “inactive” each time.

As for `CC[C@@H](CO)NCCN[C@@H](CC)CO`, the Potency entry in assay [1], in assay [2], in assay [11], in assay [3], in [4] and in [5] was “inactive” in each case. The Potency result in [6], in assay [7], in [12], in [13], in assay [8] and in [9] was “inactive” each time. Further, the Potency entry in assay [14] and in [15] was “inactive” in each case.

Consider `CC(C(=O)O)c1ccc(C(=O)c2cccs2)cc1` (configuration not stated), for which the Potency result in [1], in [2], in assay [11], in [4], in assay [5] and in assay [6] was “inactive” in each case. The Potency result in [7], in [12], in assay [13], in assay [9], in assay [14] and in [15] was “inactive” each time. Besides, the Potency in assay [3] is 29.8 µM (active).

Turning to `COc1ccc(N)c([N+](=O)[O-])c1`, the Potency entry in assay [1], in assay [2], in assay [4], in assay [5], in assay [7] and in assay [12] was “inactive” throughout. For the same molecule, the Potency entry in assay [8], in assay [14], in [15] and in [10] was “inactive” throughout.

Turning to `c1ccc(CNc2ncnc3c2ncn3C2CCCCO2)cc1` (configuration not stated), the Potency entry in [1], in [2], in assay [16], in assay [4], in [5] and in [6] was “inactive” throughout. Also, the Potency result in [12], in assay [9], in assay [14] and in assay [15] was “inactive” throughout. For the same molecule, the Potency in [17] was 7.7 µM (active).

For the molecule `O=C(/C=C/c1ccc([N+](=O)[O-])cc1)c1ccccc1`, the Potency entry in [1], in assay [2], in assay [16], in assay [4], in assay [5] and in [6] was “inactive” throughout. In addition, the Potency result in [7], in assay [15], in assay [17] and in assay [10] was “inactive” in each case. Moreover, in [3], the Potency was 8.65 µM (active).

`COc1ccc(-c2cc(=S)ss2)cc1`: the Potency result in assay [1], in [18], in assay [16], in assay [11], in assay [4] and in assay [5] was “inactive” each time. Besides, the Potency entry in assay [6], in [7], in assay [12], in [13], in [14] and in assay [15] was “inactive” each time. In addition, in [10], the Potency result was “inactive”. The Potency in assay [8] is 13.3 µM (active).

Consider `CC(C)COC(=O)COc1cc(Cl)c(Cl)cc1Cl`, for which the Potency entry in assay [1], in assay [2], in assay [16], in assay [3], in [4] and in assay [6] was “inactive” in each case. The Potency result in assay [7], in assay [12], in assay [8], in assay [9], in [14] and in assay [15] was “inactive” throughout. Further, the Potency entry in assay [17] and in assay [10] was “inactive” each time.

As for `O[C@@H](CNC[C@H](O)[C@H]1CCc2cc(F)ccc2O1)[C@@H]1CCc2cc(F)ccc2O1`, the Potency was 23.9 µM (active) in assay [1]; 3.55 µM (active) in assay [11]; 29.8 µM (active) in [5]; 29.8 µM (active) in assay [6]; 13.3 µM (active) in assay [12]; 8.41 µM (active) in assay [8]. For the same molecule, the values for the Potency in [14] and in [15] were 11.9 µM (active) and 21.1 µM (active), respectively. In addition, the Potency entry in assay [2], in [3], in [4], in assay [7], in assay [13] and in [17] was “inactive” each time. Further, the Potency result in [10] is “inactive”.
